Test results as given in ChEMBL document CHEMBL3988442, “University of Dundee, Small-Polar-MMV Screening Library” (2021).

How the values were obtained:
[1] = target: T1, Aspartate--tRNA(Asp/Asn) ligase (Mycobacterium tuberculosis (strain ATCC 25618 / H37Rv)) (UniProt P9WFW3); test: Assay for Asp RNA synthetase-1 from Mycobacterium tuberculosis; assay type: functional; design: scale not given: direction of the effect not stated beside the values; details: 30 µM; also: in the data most compounds retested in dose-response had high values
T1 sequence (whole entry): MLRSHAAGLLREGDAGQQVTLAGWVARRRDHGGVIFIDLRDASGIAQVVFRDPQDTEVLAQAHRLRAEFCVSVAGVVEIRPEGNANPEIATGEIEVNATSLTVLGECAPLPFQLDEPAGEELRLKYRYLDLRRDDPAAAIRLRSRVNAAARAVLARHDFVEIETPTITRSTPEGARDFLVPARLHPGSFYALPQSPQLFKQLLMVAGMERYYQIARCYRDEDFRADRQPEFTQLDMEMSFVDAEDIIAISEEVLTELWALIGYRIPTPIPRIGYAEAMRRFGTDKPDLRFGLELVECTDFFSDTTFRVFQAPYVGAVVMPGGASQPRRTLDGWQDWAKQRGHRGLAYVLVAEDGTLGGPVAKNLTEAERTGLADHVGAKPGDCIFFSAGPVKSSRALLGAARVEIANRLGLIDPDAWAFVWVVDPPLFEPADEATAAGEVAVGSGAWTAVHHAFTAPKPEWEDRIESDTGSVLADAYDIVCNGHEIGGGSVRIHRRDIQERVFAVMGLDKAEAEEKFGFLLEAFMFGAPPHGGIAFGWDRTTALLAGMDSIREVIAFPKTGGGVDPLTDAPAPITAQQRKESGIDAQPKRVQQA

[2] = target: Shiga toxin 2 (Escherichia coli O157:H7) (UniProt P09385+P09386); test: E. coli 0.157:H7 Shiga Toxin SOP - stx2 screening assay; assay type: functional; design: scale not given: direction of the effect not stated beside the values; details: 30 µM

In the case of `COc1c(CNC(c2ccc(F)cc2)c2nccn2C)c(C)nn1C` (stereo not given), the Percent Effect [1] is reported as -6.01% and the Percent Effect [2] is reported as -17.1%.
In the case of `O=C(c1ccccc1-c1ccccc1)N1CCOC2(CNCCOC2)C1` (stereo not given), the Percent Effect [1] is reported as 1.51% and the Percent Effect [2] is reported as -1.85%.
`Cc1cccc(-c2ccc(C(=O)NCCN(C)C3CC3)c(=O)[nH]2)c1` showed a Percent Effect [1] of 4.25% and a Percent Effect [2] of 19.3%.
`O=S(=O)(CCN1CCOC(Cn2cncn2)C1)c1ccccc1` (stereo not given) was tested, and the Percent Effect [1] was -2.75% and the Percent Effect [2] was -7.21%.
In the case of `Nc1nc2c(c(=O)[nH]1)CCN(C(=O)c1cccc3nccnc13)C2`, the Percent Effect [1] is reported as 6.9% and the Percent Effect [2] is reported as -31.4%.
In the case of `Cc1cc(-c2cnc(N3CCNC(=O)C3)nc2-c2ccc(C)o2)on1`, the Percent Effect [1] is reported as -1.93% and the Percent Effect [2] is reported as -18.2%.
`O=C(c1ccc(F)c(Cl)c1)N1C[C@@H]2CC[C@H](C1)N(Cc1ccccc1)C2` gave a Percent Effect [1] of 4.06% and a Percent Effect [2] of -25.3%.
`FC1(F)CCN(Cc2ccncc2)CC12CCN(Cc1ccccn1)C2` (stereo not given) was tested, and the Percent Effect [1] was 4.66% and the Percent Effect [2] was -2.47%.
`CCn1nc(C)c2ccn(CC(=O)NC3CCCC3)c(=O)c21` showed a Percent Effect [1] of 4.68% and a Percent Effect [2] of 12.1%.
Work on `CNC(=O)c1cccc(C2CNCCN2C(C)=O)c1` (stereo not given) yielded a Percent Effect [1] of -2.04% and a Percent Effect [2] of -2.23%.
Compound `CC(C)CN1CCN(C)C2(CCN(Cc3ccsc3)CC2)C1=O` has a Percent Effect [1] of 1.25% and a Percent Effect [2] of -3.28%.
`CCC1CN(C(=O)c2ccc(Cl)cc2O)CCN1C(C)C` (stereo not given) was tested, and the Percent Effect [1] was -3.56% and the Percent Effect [2] was 5.13%.
For `Cc1c(F)cccc1CN1CCn2nc(CNC(=O)N(C)C)cc2C1`, the Percent Effect [1] was 0.386% and the Percent Effect [2] was -49.9%.
With `CCc1n[nH]c(C2CN(C(=O)c3cc4c(s3)CCCC4)CCO2)n1` (stereo not given) the Percent Effect [1] was -1.69% and the Percent Effect [2] was 4.53%.
`COCc1nc(N(C)C)ncc1C(=O)Nc1ccn(C)n1` showed a Percent Effect [1] of -1.07% and a Percent Effect [2] of -19.2%.
`CC[C@H](C)[C@H](NC(=O)Cc1csc(-c2cccc(Cl)c2)n1)C(=O)O` showed a Percent Effect [1] of 4.59% and a Percent Effect [2] of -17.1%.
Compound `Cc1ccc(NC2CCN(C(=O)c3cc[nH]n3)CC2)nn1` has a Percent Effect [1] of -1.83% and a Percent Effect [2] of 18.1%.
With `Cc1cccc(CN2C(=O)CC[C@@H]3[C@H]2CCN3Cc2ccc(C)s2)n1` the Percent Effect [1] was 7.52% and the Percent Effect [2] was -11.3%.
`O=C(NCCNc1ncccn1)N1CCCC(C(F)(F)F)C1` (stereo not given) was tested, and the Percent Effect [1] was 4.41% and the Percent Effect [2] was 1.25%.
`CC(C)(O)C1CCN(C(=O)Nc2nc(-c3ccccc3)ns2)CC1` was tested, and the Percent Effect [1] was 1.51% and the Percent Effect [2] was -6.7%.
In the case of `Cn1ccnc1CN1CCN(c2ccc(C#N)cn2)CC1`, the Percent Effect [1] is reported as 1.72% and the Percent Effect [2] is reported as -34.8%.
Compound `CCCc1noc(CCC(=O)N2CCCC2c2noc(C3CC3)n2)n1` (stereo not given) has a Percent Effect [1] of -2.66% and a Percent Effect [2] of 6.31%.
Compound `CCC1(CC)Cc2ccccc2-c2nc(NCCO)[nH]c(=O)c21` has a Percent Effect [1] of 6.5% and a Percent Effect [2] of 17.7%.
`Cc1noc(CCCC(=O)NC(C)c2cn(-c3ccccc3)nn2)n1` (stereo not given) showed a Percent Effect [1] of -5.92% and a Percent Effect [2] of 0.819%.
Compound `O=C(c1cnco1)N1CCCC(Cc2cccc3ncccc23)C1` (stereo not given) has a Percent Effect [1] of 3.23% and a Percent Effect [2] of -27.4%.
`Cc1cccc(CN(C)Cc2nc3c(cnn3C)c(=O)[nH]2)c1` was tested, and the Percent Effect [1] was 3.62% and the Percent Effect [2] was 35.9%.
`CNS(=O)(=O)c1ccc(CNC(=O)NCC2CCOC2)cc1` (stereo not given) was tested, and the Percent Effect [1] was -4.9% and the Percent Effect [2] was 25.4%.
`O=C(C(CNCc1ccncc1)c1ccccc1)N1CCOCC1` (stereo not given) showed a Percent Effect [1] of 11.7% and a Percent Effect [2] of -69.6%.
`Cc1nc(CN(C)C2CCN(Cc3nc4ccccc4s3)C2)no1` (stereo not given) was tested, and the Percent Effect [1] was -0.253% and the Percent Effect [2] was 0.376%.
`Cc1ncc(-c2nc3cc(S(=O)(=O)N4CCCC4)ccc3n2C)cn1` was tested, and the Percent Effect [1] was 6.27% and the Percent Effect [2] was 0.802%.
In the case of `CNc1cc2c(nn1)CCN(C(=O)c1ccoc1)C2`, the Percent Effect [1] is reported as 0.663% and the Percent Effect [2] is reported as 28.5%.
With `c1ccc(CCN2CCN(c3ccc4nncn4n3)CC2)nc1` the Percent Effect [1] was 1.58% and the Percent Effect [2] was -28.9%.
`CCc1nc(CN2CCN(c3ncnc4cc(F)ccc34)CC2)no1` showed a Percent Effect [1] of -1.46% and a Percent Effect [2] of -69.6%.
Work on `O=C(c1ncccn1)N1C[C@H]2CCC[C@@]2(COCC2CCOCC2)C1` yielded a Percent Effect [1] of -6.49% and a Percent Effect [2] of -2.7%.
With `Cc1ccc(C(=O)N2CCC3(CC2)CCN(CCN(C)C)C3=O)cn1` the Percent Effect [1] was -4% and the Percent Effect [2] was -1.78%.
`CCc1nc(CN(C)C2CCN(CCNS(=O)(=O)CC)C2)no1` (stereo not given) was tested, and the Percent Effect [1] was 5.16% and the Percent Effect [2] was -60.5%.
`CC(C)c1nc(C2CCCN2CCCc2nc3ccccc3o2)no1` (stereo not given) gave a Percent Effect [1] of -3.53% and a Percent Effect [2] of 17.3%.
`O=C(CCc1cccnc1)N(Cc1ccsc1)CC1CCCO1` (stereo not given) showed a Percent Effect [1] of -1.24% and a Percent Effect [2] of -0.116%.
Compound `CC(O)CN1CCC(CNCc2cccc(C(N)=O)c2)CC1` (stereo not given) has a Percent Effect [1] of -0.954% and a Percent Effect [2] of 12.7%.
`O=C1NCCCCC1Sc1nnc(-c2cccnc2)n1C1CC1` (stereo not given) was tested, and the Percent Effect [1] was -3.62% and the Percent Effect [2] was 7.22%.
Compound `Cc1ccoc1C(=O)N1CC[C@H]2OCC[C@@]2(COCc2ccncc2)C1` has a Percent Effect [1] of 3.13% and a Percent Effect [2] of -14.8%.
`O=C(NCCNc1ncccn1)N1CCN(Cc2cccnc2)CC1` gave a Percent Effect [1] of 6.28% and a Percent Effect [2] of -6.42%.
Work on `CCc1nnc2n1CCN(Cc1csc(-c3ccsc3)n1)C2` yielded a Percent Effect [1] of 1.89% and a Percent Effect [2] of -7.29%.
With `COc1ccc(F)c(CN2CCC(c3cc(O)nc(C)n3)C2)c1` (stereo not given) the Percent Effect [1] was -6.3% and the Percent Effect [2] was -8.55%.
For `Cc1cc(C)c(CNC(=O)NCC(O)COc2ccccc2)c(=O)[nH]1` (stereo not given), the Percent Effect [1] was 4.61% and the Percent Effect [2] was 27.6%.
